The results in this text go back to PubChem BioAssay AID651814 (National Center for Advancing Translational Sciences (NCATS), 2012).

Molecules are shown by their SMILES. Where “and” joins values, the source holds several entries; their conditions need not be identical. Equal values may be shown once. In all, about 2,100 compounds went through this assay and about 590 (28%) were called active. Inconclusive results (about 42%) are left out. Some of the results follow. Values without a mark were called inactive. Calls come from the whole dose curve; as a rule, active = well fitted inhibition curve with a large enough effect; inconclusive = small, poorly fitted or top-dose-only effect; inactive = flat fitted curve, though single readings scatter.
Potency is the fitted concentration of half-maximal effect.

DNA dC->dU-editing enzyme APOBEC-3F (Homo sapiens), sequence (Q8IUX4 whole entry, looked up): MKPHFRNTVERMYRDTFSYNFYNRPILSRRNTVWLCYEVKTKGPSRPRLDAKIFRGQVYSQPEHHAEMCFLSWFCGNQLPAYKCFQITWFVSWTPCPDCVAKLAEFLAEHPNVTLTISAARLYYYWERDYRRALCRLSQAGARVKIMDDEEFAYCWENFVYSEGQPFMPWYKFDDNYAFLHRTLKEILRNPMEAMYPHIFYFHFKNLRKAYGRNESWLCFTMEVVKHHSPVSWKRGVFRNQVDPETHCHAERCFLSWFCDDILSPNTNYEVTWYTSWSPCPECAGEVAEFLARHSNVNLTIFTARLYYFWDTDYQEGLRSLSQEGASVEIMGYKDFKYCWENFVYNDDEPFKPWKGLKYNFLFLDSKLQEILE

This assay deals with DNA dC->dU-editing enzyme APOBEC-3F (Homo sapiens) (UniProt Q8IUX4). The assay can be described thus: qHTS for inhibitors of Vif-A3F interactions: Cherry picks.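 For max response: % of control where 0% means no effect; active compounds raise eYFP fluorescence by blocking Vif-driven A3F loss.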 Note: nearly all actives have a fitted effect of over 70% in size. As to conditions: HeLa A3F-eYFP + Vif (tagged APOBEC3F with the HIV-1 protein that degrades it), eYFP fluorescence, 24 h. The procedure, abridged:
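HeLa cells stably expressing A3F-eYFP plus Vif, cultured overnight, then exposed to compounds at several concentrations for 24 h at 37 deg C. Reduced Vif-driven degradation read as rising eYFP fluorescence (488 nm ex/500-530 nm em) by laser-scanning cytometry; MG132 as positive control.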
In general terms: In qHTS, concentration-response curves come from the screen itself.
As for `C=C1C(=O)O[C@H]2C1CC[C@@](C)(O)C13C=CC(C)(C21)C1(C3)C(=O)O[C@@H]2C3C(C)=CCC3[C@](C)(O)C[C@H](OC(C)=O)C21` (stereo partly drawn), the max response was -25.3%.
On the same count and under the same terms, next, `C=CCN1C(=O)c2ccc(C(=O)N(CC(C)C)c3c(N)n(CCCC)c(=O)[nH]c3=O)cc2C1=O`: 4.71%; `Cc1ccc(C(=O)CCC(=O)OCC(=O)Nc2ccccc2SCC#N)cc1`: -8.08%.
As for `Cc1ccc2c(c1)sc(-c1ccc(N(C)C)cc1)[n+]2C`, the Potency was 18.4 µM (active).
With `CCCOc1ccccc1C1CC(=O)Nc2cc3c(cc21)OCO3` (stereo not drawn), the max response was -14.8%.
With `O=C(NC(=S)Nc1ccc(N2CCCCC2)c(Cl)c1)c1ccc2c(c1)OCCO2`, the max response was -28.8%.
As for `N#C/C(=C/c1ccc(N2CCOCC2)o1)C(=O)NC1CCCCC1`, the Potency is 16.4 µM (active).
Regarding `S=C(Nc1ccccc1)N1CCn2c1nc1ccccc12`, the max response is -7.52%.
With `Nc1c(C(=O)c2ccccc2)sc2nsc(SCCN3CCCC3)c12`, the Potency is 14 µM (active).
With `COc1cc2nc(SCC(=O)NCc3ccco3)n(Cc3ccc(Cl)cc3)c(=O)c2cc1OC`, the Potency was 8.2 µM (active).
Turning to `O=C(COC(=O)C12CC3CC(CC(Cl)(C3)C1)C2)N1CCCCC1`, the max response is 1.53%.
With `O=C(Cc1nc2ccccc2[nH]c1=O)c1ccc(Cl)cc1`, the Potency is 18.4 µM (active).
With `Cc1cc(NC(=O)CSc2nc3c(C)cccc3cc2C#N)no1`, the Potency is 7.31 µM (active).
On to `CNCC(O)Cn1c2c(c3ccccc31)CCCC2` (stereo not drawn), for which the max response was 1.63%.
On to `CCCOc1ccc2cc(C(=O)NCc3ccccc3)c(=O)oc2c1`, for which the max response is -1.07%.
Same read-out and setting: to `O=C(OCC12CC3CC(CC(C3)C1)C2)c1ccc(NCc2cc(O)ccc2O)cc1` belongs -19.8%; to `Cc1cccc(C(=O)NC(=S)N2CCc3ccccc3C2)c1`, 0.715%.
Take `C[n+]1ccc(/C=C/c2cc[n+](C)c3ccccc23)c2ccccc21`: the Potency is 11.6 µM (active).
As for `Cc1cc(-c2ccccc2)c2c3c(c(-c4ccccc4)n2n1)c(=O)n(C)c(=O)n3C`, the max response is -9.86%.
As to `CCOC(=O)c1ccc(Nc2nc3ccccc3nc2NS(=O)(=O)c2ccc(Cl)cc2)cc1`, the max response is -8.48%.
For the molecule `CCc1ccc(NC(=O)/C(C#N)=C/c2cc3ccc(C)cc3nc2N2CCOCC2)cc1`, the Potency was 14.6 µM (active).
For `O=C1OC(/C(=C\Nc2cc(Cl)ccc2O)[N+](=O)[O-])c2ccccc21` (stereo not drawn), the max response was -13.5%.
With `CN1CCCc2cc(/C=C/c3ccnc4ccccc34)ccc21`, the Potency is 4.11 µM (active).
For `COc1ccc(C(=O)C(C)[n+]2ccc(C)c3ccccc32)cc1[N+](=O)[O-]` (stereo not drawn), the max response is 1.15%.
With `O=C(NC(=S)Nc1ccccc1N1CCCCC1)c1ccccc1`, the max response was -2.38%.
Take `N#Cc1c(-c2ccccc2F)cc(C2CC2)nc1SCC(=O)c1cccs1`: the Potency is 17.7 µM (active).
Regarding `CN(C)c1ccc(/C=C2\SC(=S)N(Nc3ncc(C(F)(F)F)cc3Cl)C2=O)cc1`, the Potency is 5.8 µM (active).
With `CCN(c1ccc(NC(=O)CCc2nc3sc4c(c3c(=O)[nH]2)CCCC4)cc1)C(C)C`, the max response was -16.9%.
For `CC[n+]1ccccc1/C=C1\Sc2ccc(C)cc2N1C`, the Potency is 23.1 µM (active).
As to `O=C(N/N=C/c1ccc([N+](=O)[O-])o1)c1sc2ccccc2c1Cl`, the Potency is 8.2 µM (active).
In the case of `Nc1c(C(=O)Nc2ccc(S(=O)(=O)N3CCCC3)cc2)sc2nc3ccc(OC(F)(F)F)cc3cc12`, the Potency is 20.6 µM (active).
In the case of `Cn1c(=S)c2[nH]c(SCCN3CCCC3)nc2n(C)c1=O`, the max response is 0.53%.
For `O=C1c2cccc3c([N+](=O)[O-])ccc(c23)C(=O)N1c1ccccn1`, the max response was -0.304%.
Still for that read-out and setting: to `NC1=NC(=O)/C(=C/c2cc(Br)c(O)c(Br)c2)S1` belongs -7.06%.
`COc1ccc(S(=O)(=O)N2c3ccccc3OCC2CC(=O)O)cc1` (stereo not drawn): the max response is -27.6%.
On to `c1ccc2c(c1)nc(NCC1CCCO1)c1nnnn12` (stereo not drawn), for which the max response was -11.8%.
In the case of `OCC[n+]1ccc(/C=C/c2c[nH]c3ccccc23)cc1`, the Potency was 8.2 µM (active).
`CCCCN1C(=O)C2Cc3c([nH]c4ccccc34)CN2C1=S` (stereo not drawn): the Potency was 15.8 µM (active).
In the case of `CCOC(=O)c1c(NC(=O)CSc2nc3ccc(OC)cc3[nH]2)sc2c1CC(C)(C)NC2(C)C`, the max response is -17.3%.
Still for that read-out and setting: next, `Cc1ccc(CSc2nc(-c3ccc(C(C)(C)C)cc3)nc3cc(=O)[nH]n23)cc1`: -0.911%; `C=CCNC(=S)N/N=C(\C)c1ccc(OC)cc1`: -3.87%.
Still for that read-out and setting: next, `O=C(NN(c1ccccc1)c1ccccc1)c1ccc([N+](=O)[O-])o1`: -20.2%.
Consider `O=c1[nH]cnc2n[nH]nc12`, for which the Potency was 2.31 µM (active).
As to `CC(=O)c1cccc(NC(=O)C2CCCN(S(=O)(=O)c3cccc4nonc34)C2)c1` (stereo not drawn), the max response was -0.245%.
`COc1cc(-c2noc(C)c2/C=C/c2ccc(OC(C)=O)cc2)cc(OC)c1OC`: the Potency is 0.627 µM (active).
Take `CCc1ccc2nc(N(CCCN(C)C)C(=O)c3ccc(S(=O)(=O)N(C)C4CCCCC4)cc3)sc2c1`: the max response is -4.66%.
Turning to `Cc1ccc(F)c(S(=O)(=O)NC(=O)C2(C)CCN2C(=O)Cc2ccc(Cl)cc2Cl)c1` (stereo not drawn), the max response is 0.983%.
Still for that read-out and setting: next, `O=c1[nH]c2ccccc2n2c(C(F)(F)F)nnc12`: -23.2%.
As for `COc1cc(C(=O)Nc2nnc(Cc3ccccc3)s2)cc(OC)c1OC`, the max response is -23.2%.
Take `COc1cc(/C=C/C(=O)c2ccc3c(c2)OCCO3)cc(Br)c1OCC(=O)N(C)C`: the Potency is 15.8 µM (active).
As for `O=[N+]([O-])c1ccc(C2=NN(c3ccccc3)C(c3ccco3)C2)cc1` (stereo not drawn), the Potency is 1.25 µM (active).
As for `Nc1nc(-c2cc(O)ccc2[N+](=O)[O-])cc(-c2ccccc2)c1[N+](=O)[O-]`, the Potency was 12.5 µM (active).
Regarding `COc1ccc(NC(=S)Nc2ncccc2C)c(OC)c1`, the max response is 0.806%.
Regarding `c1ccc2c(CCc3c[nH]c4ccccc34)ccnc2c1`, the Potency was 20.6 µM (active).
Take `COC(=O)c1sc2nc(CSc3ccc(Br)cc3)[nH]c(=O)c2c1C`: the max response is -22%.
On to `CCCc1nc2c(C)cc(Br)cn2c1Cc1ccccc1`, for which the max response is -22.2%.
Consider `COc1ccc(/C=N/n2cc(-c3ccccc3)nc2N)cc1`, for which the max response is -18.9%.
In the case of `CCOC(=O)/C=c1\s/c(=C\c2c(OC)ccc3ccccc23)c(=O)n1CC(=O)NCC1CCCO1` (stereo not drawn), the Potency is 14.6 µM (active).
As for `O=C(NNC1=Nc2cccc3cccc1c23)c1ccc(Br)cc1`, the Potency was 16.4 µM (active).
Still for that read-out and setting: next, `CC(=O)c1ccc2cccc3c2c1N=CN3C`: 15.8 µM (active).
As to `Clc1ccccc1C1CC(c2ccccc2)=Nc2ccccc2N1` (stereo not drawn), the max response is -7.9%.
Take `Cn1nnnc1SCc1nc2scc(-c3ccc(Cl)cc3)c2c(=O)[nH]1`: the max response is -13.9%.
For the molecule `CC(C)COc1ccc(C(=O)N/C(=C/c2cccc([N+](=O)[O-])c2)C(=O)O)cc1`, the max response was -0.401%.
On to `C=C(/C=C/c1ccc(N(C)C)cc1)c1nc2ccccc2s1`, for which the Potency is 14.6 µM (active).
As for `O=C(c1ccccn1)C1CCCN(Cc2cn[nH]c2-c2cc3ccccc3o2)C1` (stereo not drawn), the max response was 1.54%.
Same read-out and setting: next, `COc1ccc(C(=O)NC2CCCc3ccccc32)cc1[N+](=O)[O-]` (stereo not drawn): -23.5%.
Take `c1ccc(Nc2nc(-c3ccccn3)cs2)cc1`: the max response was -4.92%.
Turning to `O=C(O)CSc1c2ccccc2cc2ccccc12`, the max response is -4.37%.
For the molecule `CNC(=S)N/N=C/c1ccc(N2CCOCC2)s1`, the max response is -10.3%.
With `Cc1[nH]c2ccccc2c1/C=C/c1cc[n+](C)cc1`, the Potency was 1.58 µM (active).
For the molecule `COc1cc(OC)c(/C=C/c2ccc3ccccc3[n+]2C)c(OC)c1`, the Potency was 5.17 µM (active).
For `O=C(Nc1nc(NC(=O)c2ccco2)n(-c2ccccc2)n1)c1ccccc1`, the max response is -10.5%.
As to `Cc1ccc(S(=O)(=O)C(C#N)c2nc3ccccc3nc2N2CCCC2)cc1` (stereo not drawn), the max response is -28.7%.
As to `COc1cc(-c2nc3ccc(C)cn3c2NCc2ccccc2)ccc1SC1CCCCC1`, the max response is -8.35%.
Take `CCCCN1C(=O)/C(=C/C=C2/CC(C)(C)CN2C)SC1=S`: the Potency was 3.96 µM (active).
For the molecule `CN1C(=O)C(O)(C2COC(C)(C)CC2=O)c2cc(Br)ccc21` (stereo not drawn), the max response was -0.16%.
Turning to `O=C1c2ccccc2C(=O)c2c(/C=C/N3CCCCC3)ccnc21`, the Potency was 20.6 µM (active).
In the case of `Cc1onc(-c2c(F)cccc2Cl)c1C(=O)O/N=C(\N)c1ccc([N+](=O)[O-])o1`, the max response was -3.32%.
Regarding `C=CCN1C(=O)/C(=C\C=C2\N(C)c3ccccc3C2(C)C)SC1=S`, the Potency is 0.461 µM (active).
Still for that read-out and setting: next, `O=C(NC1CCCCC1)c1cccc2c1C(=O)c1ccc(N3CCC(Cc4ccccc4)CC3)cc1S2(=O)=O`: 12.5 µM (active).
For `Cc1cccc(-n2c(N)c(-c3nc4ccccc4n3C)c3nc4ccccc4nc32)c1`, the max response was -0.799%.
With `COc1ccc(NC(=O)C2Cc3c(-c4cccc(C(C)=O)c4)ccnc3O2)cn1` (stereo not drawn), the max response was -25.1%.
Turning to `CN(C)c1ccc(C=C2SC(=S)N(Cc3ccco3)C2=O)cc1`, the Potency was 4.98 µM (active).
Take `Cc1cc(-c2ccccc2)nc(N/N=C/c2ccccc2F)n1`: the max response is -4.11%.
Consider `C=CCN1C(=O)/C(=C2/Sc3ccc(OC)cc3N2CC)SC1=S`, for which the Potency is 9.2 µM (active).
Regarding `COc1cc(/C=N/Nc2ccc(Cl)nn2)cc(OC)c1O`, the max response was 2.03%.
Regarding `OCCCn1c(C2CCCN2c2nc(-c3ccc(Cl)cc3)cs2)nc2cc(Cl)c(Cl)cc21` (stereo not drawn), the max response was -3.45%.
For `Fc1ccc(CNc2nc3ccc(Cl)cc3n3nnnc23)cc1`, the max response was -20.9%.
For the molecule `N#Cc1c(NC(=O)/C=C/C(=O)O)sc2c1CCN(Cc1ccccc1)C2`, the max response is -10.7%.
As for `C/C(CCc1ccc2c(c1)OCO2)=N\NC(=S)NC(C)C`, the max response is -2.82%.
`Nc1nc2n[nH]nc2c(=O)[nH]1`: the Potency was 6.51 µM (active) and 3.53 µM (active).
On to `COc1ccc(C(=O)C[n+]2cccc3cc(Cl)ccc32)cc1`, for which the Potency is 18.4 µM (active).
Consider `CCOc1ccc(Cn2c3ccc(OC)cc3c3nc4ccccc4nc32)cc1`, for which the Potency was 8.2 µM (active).
